In the library only some 9.8% were active in any assay of this set; here they are far more common.
HPGD block: inhibitors of human 15-hydroxyprostaglandin dehydrogenase (HPGD); purified HPGD, NADH fluorescence kinetic, PGE2 substrate; Potency, µM, for inactives: at the highest dose activity change, negative = inhibition, hits mostly inhibitors; actives 4.3% (n = 150,000); active = well fitted inhibition curve with a large enough effect, not every such curve was filed as active; inconclusive = small, poorly fitted or top-dose-only effect, or another doubt; inactive = no such curve, though single readings can be large or run the other way; note: potency is the fitted concentration of half-maximal effect; % is set by controls: 0 for no effect and ±100 for the full control effect
Target sequence (P15428 whole entry, looked up): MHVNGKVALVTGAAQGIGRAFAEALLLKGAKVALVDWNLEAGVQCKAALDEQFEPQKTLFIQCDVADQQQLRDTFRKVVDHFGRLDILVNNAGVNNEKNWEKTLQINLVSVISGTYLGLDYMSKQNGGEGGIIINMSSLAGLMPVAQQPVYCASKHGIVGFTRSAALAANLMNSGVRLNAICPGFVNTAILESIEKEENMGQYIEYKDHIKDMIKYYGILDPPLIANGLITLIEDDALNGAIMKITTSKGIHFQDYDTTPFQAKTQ
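NADH formation kinetics: reaction with 30 uM PGE2 and 1 mM NAD+ (final), 20 nM enzyme, Tris-HCl pH 8 with Tween 20, after 15 min compound preincubation at room temperature. Fluorescence change, last versus first of five reads.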
HTT ATP protect: cytoprotection in Huntington HTT-Q103 PC12 cell model | actives 0.14% (n = 230,000) | Potency, µM (titrated, usually from 56.4 µM), for the others: cytoprotection (ATP increase), usual class: activators | AID 1471 | PC12 HTT-Q103 induced, cytoprotection, ATP luminescence, 40 h; note: potency is the fitted concentration of half-maximal effect; % of control where 0% means no effect; nearly all actives have a fitted effect of over 45% in size
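Rat PC12, Q103 Htt exon1-GFP fusion, ecdysone promoter; tebufenozide inducer 100 nM final; compound titration; qHTS, 1500 cells/well; ATPlite luminescent read.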
ALDH1A1 block: blocks purified human ALDH1A1 activity. P00352. Purified ALDH1A1, NADH fluorescence, propionaldehyde substrate. Potency, µM (top dose mostly 75.3 µM), without a hit: at the highest dose activity, negative = inhibition, actives largely listed as inhibitors. actives 7.3% (n = 220,000). AID 1030; active = well fitted inhibition curve with a large enough effect, not every such curve was filed as active; inconclusive = small, poorly fitted or top-dose-only effect, or another doubt; inactive = no such curve, though single readings can be large or run the other way;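 note: potency is the fitted concentration of half-maximal effect; plate controls were no enzyme wells and a reference inhibitor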
HttQ103 aggreg: reduces HttQ103-GFP aggregates in PC12 cells; PC12 HttQ103-GFP aggregates, Acumen cytometry, 40 h; Potency, µM (highest dose often 46.1 µM), for inactives: at the top dose activity change, negative = inhibition, hits mostly inhibitors; actives 1.1% (n = 220,000); note: potency is the fitted concentration of half-maximal effect; % is set by controls: 0 for no effect and ±100 for the full control effect; nearly all actives have a fitted effect of over 60% in size
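Read-out: GFP aggregate count by laser scanning cytometer (488 nm excitation, 500-530 nm emission, 1–25 µm objects >6 SD above background). Cells: PC12, inducible HTTex1-Q103-GFP, 100 nM tebufenozide; compounds titrated.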
JMJD2E inh: JMJD2E (human) inhibition; actives 1.6% (n = 230,000); Potency, µM (doses to about 57.1 µM), for inactives: at the highest dose activity change, negative = inhibition, most hits filed as inhibitors; AID 2147; JMJD2E catalytic domain, FDH-coupled NADH fluorescence (FDH is formaldehyde dehydrogenase); B2RXH2; active = well fitted inhibition curve with a large enough effect, not every such curve was filed as active; inconclusive = small, poorly fitted or top-dose-only effect, or another doubt; inactive = no such curve, though single readings can be large or run the other way;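 note: potency is the fitted concentration of half-maximal effect; 0% = wells with enzyme and -100% = buffer wells without enzyme; nearly all actives have a fitted effect of over 50% in size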
Target sequence (B2RXH2 1-337 limits assumed): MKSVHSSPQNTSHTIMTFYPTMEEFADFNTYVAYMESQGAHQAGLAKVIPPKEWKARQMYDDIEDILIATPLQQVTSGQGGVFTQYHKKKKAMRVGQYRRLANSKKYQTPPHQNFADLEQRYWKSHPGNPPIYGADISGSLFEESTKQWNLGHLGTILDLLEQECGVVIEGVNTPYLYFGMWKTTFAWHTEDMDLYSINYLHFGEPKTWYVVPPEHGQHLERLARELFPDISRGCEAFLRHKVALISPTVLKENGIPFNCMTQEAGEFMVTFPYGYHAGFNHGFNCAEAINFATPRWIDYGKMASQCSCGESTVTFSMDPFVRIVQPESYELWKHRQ
CBFb RUNX1 block: blocks binding between human CBF-beta and RUNX1; Q01196+Q13951; AlphaScreen CBFb-His/RUNX1-biotin binding, biochemical; Potency, µM (highest dose often 59.8 µM), without a hit: at the highest dose activity, negative = inhibition, actives largely listed as inhibitors; 230,000 tested, under 10 active; AID 1477; note: % of control where 0% means no effect
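CBF-beta (His) and RUNX1 (biotin), 30 nM each; 20 min preassociation; + compound, 15 min; + beads 50 ng each (Ni, streptavidin), 90 min; RT; AlphaScreen read.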
* hit, by the source's call; [ ] = another dose, or the depositor's remark. Unless noted, calls come from the whole dose curve; as a rule, active = well fitted curve in the direction sought with a large enough effect; inconclusive = small, poorly fitted or top-dose-only effect, or another doubt; inactive = no such curve, though single readings can be large; an effect the other way counts as inactive or inconclusive.

How did CCCOc1ccc(NC(=O)C2CC(=O)N(C(C)C)C2)cc1 (stereo not given) do in these assays?
HTT ATP protect: -9%[10 µM]; ALDH1A1 block: -2%; HttQ103 aggreg: 2%; JMJD2E inh: -4%; CBFb RUNX1 block: 3%

What do the screens show for `Cc1ccc(/C=N/NC(=O)CSc2nnc(-c3ccc(Cl)cc3)n2-c2ccccc2)o1`?
HPGD block: inconclusive; HTT ATP protect: -12%[10 µM]; ALDH1A1 block: 10µM*; HttQ103 aggreg: 5%; JMJD2E inh: -8%; CBFb RUNX1 block: -21%

How did COc1cccc(-c2cc(C(F)(F)F)n3nc(C(=O)N4CCCCC4c4cccnc4)cc3n2)c1 (stereo not given) do in these assays?
HTT ATP protect: -80%; ALDH1A1 block: 22µM*; HttQ103 aggreg: inconclusive; JMJD2E inh: inconclusive; CBFb RUNX1 block: 19%

How did Cc1cccc(NC(=S)NNC(=O)Cc2ccccc2)c1 do in these assays?
HPGD block: -18%; HTT ATP protect: 20%[10 µM]; ALDH1A1 block: 40µM*; HttQ103 aggreg: 13%; JMJD2E inh: 3%; CBFb RUNX1 block: 2%

Results for O=C(Nc1ccc2ncccc2c1)c1ccccc1Cl ?
HTT ATP protect: 13%[10 µM]; ALDH1A1 block: 2%; HttQ103 aggreg: 19%[9.22 µM]; JMJD2E inh: -27%; CBFb RUNX1 block: 9%

Results for COC(=O)Cn1c(=O)cnc2ccccc21 ?
HPGD block: -21%; HTT ATP protect: 1%; ALDH1A1 block: inconclusive; HttQ103 aggreg: -2%; JMJD2E inh: inconclusive; CBFb RUNX1 block: 3%

How did O=C(NC(=S)Nc1ccc(N2CCCCC2)c(Cl)c1)c1ccc2c(c1)OCCO2 do in these assays?
HPGD block: inconclusive; HTT ATP protect: inconclusive; ALDH1A1 block: 10µM*; HttQ103 aggreg: -13%; JMJD2E inh: -3%; CBFb RUNX1 block: -3%

How did CCOc1ccc2nc(SCC(=O)NC(=O)C(C)C)sc2c1 do in these assays?
HTT ATP protect: -18%; ALDH1A1 block: -3%; HttQ103 aggreg: -13%; JMJD2E inh: -2%; CBFb RUNX1 block: 6%

Results for O=C(c1cc(-c2ccco2)on1)N1CCN(c2ccccc2)CC1 ?
HPGD block: -18%; HTT ATP protect: -4%; ALDH1A1 block: 14µM*; HttQ103 aggreg: 16%; JMJD2E inh: -6%; CBFb RUNX1 block: 3%

What do the screens show for `CCOC(=O)C(CC)Sc1nc2c(c(=O)[nH]c(=O)n2C)n1C/C=C(/C)Cl` (stereo not given)?
HPGD block: 4µM*; HTT ATP protect: 0%[10 µM]; ALDH1A1 block: 3.5µM*; HttQ103 aggreg: -5%; JMJD2E inh: -4%; CBFb RUNX1 block: 9%

How did NC[C@@H]1O[C@H](O[C@@H]2[C@H](O[C@@H]3O[C@H](CO)[C@@H](O)[C@@H]3O)[C@@H](O)[C@@H](N)C[C@H]2N)[C@@H](N)[C@H](O)[C@@H]1O do in these assays?
HPGD block: -7%; HTT ATP protect: -7%[40.3 µM]; ALDH1A1 block: -2%[20.9 µM]; HttQ103 aggreg: -7%[20.6 µM]; JMJD2E inh: 3%[25.5 µM]; CBFb RUNX1 block: -6%[21.7 µM]

How did O=C(NC1CC1)C1CCN(c2ncnc3c2sc2cccc(F)c23)CC1 do in these assays?
HPGD block: 16µM*; HTT ATP protect: -47%; ALDH1A1 block: inconclusive; HttQ103 aggreg: -9%; JMJD2E inh: -5%; CBFb RUNX1 block: 3%

Results for CCNC(=O)C(=O)NCC1OCCCN1S(=O)(=O)c1cccs1 (stereo not given) ?
HPGD block: 2%; HTT ATP protect: 4%[10 µM]; ALDH1A1 block: inconclusive; HttQ103 aggreg: 0%; JMJD2E inh: 0%; CBFb RUNX1 block: 1%

Results for O=C1C=C(Nc2ccc(Cl)cc2)CC(c2ccccc2)C1 (stereo not given) ?
HPGD block: -10%; HTT ATP protect: -4%[10 µM]; ALDH1A1 block: 12%; HttQ103 aggreg: -12%; JMJD2E inh: -24%; CBFb RUNX1 block: 7%

What do the screens show for `CCOc1ccc(NC(=O)CN2CCN(CC(=O)Nc3cc(OC)cc(OC)c3)CC2)cc1`?
HPGD block: -11%; HTT ATP protect: -11%; ALDH1A1 block: 11µM*; HttQ103 aggreg: 3%; JMJD2E inh: 5%; CBFb RUNX1 block: 5%

Results for COC(=O)C(C)c1ccc(C(=O)c2cccs2)cc1 (stereo not given) ?
HPGD block: 14µM*; HTT ATP protect: -2%; ALDH1A1 block: -2%; JMJD2E inh: -1%; CBFb RUNX1 block: 15%

What do the screens show for `CCN(C(=O)CCc1nc(-c2ccccc2F)no1)c1cc(OC)ccc1OC`?
HPGD block: 22µM*; HTT ATP protect: 5%[10 µM]; ALDH1A1 block: inconclusive; HttQ103 aggreg: -11%; JMJD2E inh: 5%; CBFb RUNX1 block: -1%

How did CC1CCCN(C(=O)CSc2cnc3ccccc3n2)C1 (stereo not given) do in these assays?
HPGD block: 4.5µM*; HTT ATP protect: 9%; ALDH1A1 block: 28µM*; HttQ103 aggreg: 20%; JMJD2E inh: 1%; CBFb RUNX1 block: 4%

How did c1ccc(C(c2ccccc2)N2CCN(Cc3nnnn3C3CCCC3)CC2)cc1 do in these assays?
HPGD block: -4%; HTT ATP protect: -9%[10 µM]; ALDH1A1 block: 11µM*; HttQ103 aggreg: inconclusive; JMJD2E inh: -2%; CBFb RUNX1 block: 0%

What do the screens show for `COc1ccc(CCNC(=O)COc2ccc([N+](=O)[O-])cc2)cc1`?
HTT ATP protect: 4%[10 µM]; ALDH1A1 block: inconclusive; HttQ103 aggreg: 1%; JMJD2E inh: 6%; CBFb RUNX1 block: 3%

What do the screens show for `CCOC(=O)CCCNC(=O)N1CCc2nc(-c3ccccc3)c3c(c2C1)CO[C@@H](C)C3`?
HPGD block: -1%; HTT ATP protect: -32%[10 µM]; ALDH1A1 block: 4%[13.5 µM]; JMJD2E inh: 9%[11.4 µM]; CBFb RUNX1 block: 18%[13.1 µM]

How did CC1CCN(CC(=O)c2cccs2)CC1 do in these assays?
HTT ATP protect: -14%; ALDH1A1 block: inconclusive; HttQ103 aggreg: 15%; JMJD2E inh: 8%; CBFb RUNX1 block: 2%

Results for CSc1cccc(NC(=O)/C=C/c2cccc(Cl)c2)c1 ?
HPGD block: -15%; ALDH1A1 block: inconclusive; HttQ103 aggreg: 16µM*; JMJD2E inh: inconclusive; CBFb RUNX1 block: -4%

What do the screens show for `Cc1nc2cnc(Oc3ccccc3)nc2n(-c2ccccc2)c1=O`?
HPGD block: -10%; HTT ATP protect: -11%; ALDH1A1 block: 22µM*

Results for CCOC(=O)c1ccc(N2CCCCC2)c(NS(=O)(=O)c2cccc(C(F)(F)F)c2)c1 ?
HTT ATP protect: -2%[10 µM]; HttQ103 aggreg: 9%[9.22 µM]; JMJD2E inh: -11%; CBFb RUNX1 block: 17%

What do the screens show for `COC(=O)c1ccc(N/N=C/c2cc([N+](=O)[O-])cc(OC)c2O)cc1`?
HTT ATP protect: 16%[10 µM]; ALDH1A1 block: 3%; HttQ103 aggreg: 18%[9.22 µM]; JMJD2E inh: -1%; CBFb RUNX1 block: -1%

Results for Cc1ccc(C2CC(=O)NC(SCC(=O)Nc3nccs3)=C2C#N)cc1 (stereo not given) ?
HPGD block: -11%; HTT ATP protect: -20%[10 µM]; ALDH1A1 block: 19%; HttQ103 aggreg: 17%; JMJD2E inh: 4%; CBFb RUNX1 block: 6%
